tim23-1 inh – growth inhibitors of tim23-1 mutant yeast, primary screen, luminescence, uHTS | 330,000 tested, 1.3% active | AID 463212, 2010 | inhibition, % at 20 µM | S. cerevisiae tim23-1 growth, BacTiter-Glo luminescence, 24 h;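 active means growth inhibition of the mutant yeast at or above 50%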;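 further: temperature-sensitive mutant grown at 25 °C; plate controls were DMSO-treated mutant yeast for no effect and medium wells lacking yeast for full effect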
NALP3 yeast inh – NALP3 inflammasome inhibitors in reconstituted yeast, primary screen, luminescence, uHTS. Yeast reconstituted NLRP3/ASC/caspase-1, beta-gal luminescence, 24 h. inhibition, % at 10 µM. 330,000 tested, 0.39% active;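 active means inhibition of 50% or more; inactive means inhibition below 50%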;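 further: plate controls were induced DMSO wells for no effect and uninduced yeast grown without galactose for full effect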
tim10-1 inh – growth inhibitors of tim10-1 mutant yeast, primary screen, luminescence, uHTS. S. cerevisiae tim10-1 ts strain growth, BacTiter-Glo, 24 h. inhibition, % at 20 µM. 330,000 tested, 2.2% active;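 active means inhibition of at least 40%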;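 further: mutant grown at 25 °C; 0% = DMSO wells with yeast and 100% = wells holding no yeast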
PfHsp90 set2 – growth inhibition of PfHsp90-expressing yeast, primary screen, antimalarial PfHsp90 inhibitor project, S. cerevisiae, BacTiter-Glo luminescence, single point, set 2; inhibition, % at 9.4 µM; BacTiter-Glo ATP, 48 h; yeast lacking PDR1 and PDR3 efflux regulators; 310,000 tested, 0.32% active;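 active means every replicate shows inhibition above about 80%, whatever the replicate mean, limit read from the data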;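 further: 0% = DMSO neutral controls and 100% = 20 µM radicicol positive controls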
SKKanGAS inh – S. pyogenes SKKanGAS growth inhibitors in kanamycin, primary screen, streptokinase expression inhibitor project, SKKanGAS strain, BacTiter-Glo luminescence; AID 1662, 2009; 6 h; 300,000 tested, 1.3% active; inhibition, % at 7.5 µM;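 active means mean replicate score, as percent of positive control median, at least 50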;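 further: strain carries kanamycin resistance gene driven by streptokinase promoter and grows in 40 µg/ml kanamycin; loss of luminescence reflects streptokinase promoter inhibition or plain growth inhibition; 0% = median of DMSO wells and 100% = positive control at its reference dose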
TIM10 inh – growth inhibitors of isogenic TIM10 control yeast, primary screen, counter-screen for tim10-1 yeast inhibitor project, luminescence, uHTS; S. cerevisiae TIM10 strain growth, BacTiter-Glo luminescence, 24 h; inhibition, % at 10 µM; 330,000 tested, 1.4% active;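 active means inhibition of 40% or more at the single tested concentration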;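 further: wild-type TIM10 isogenic control strain grown at permissive 25 °C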
tim10-1 conf – growth inhibitors of tim10-1 mutant yeast, confirmation, single concentration, luminescence, S. cerevisiae. shares compounds with tim10-1 inh. S. cerevisiae tim10-1 ts strain growth, BacTiter-Glo, 24 h. inhibition, % at 20 µM. 7,400 tested, 56% active. AID 463213, 2010;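 active means inhibition of yeast growth at or above a set limit in either of two repeat tests at 20 µM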;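 further: tim10-1 mutant grown at permissive 25 °C to find synthetic lethal compounds; 0% = DMSO yeast wells and 100% = medium wells without yeast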
TIM10 conf – growth inhibitors of wild-type TIM10 yeast, confirmation, counter-screen for tim10-1 synthetic lethality project, single concentration, luminescence, S. cerevisiae | shares compounds with TIM10 inh | S. cerevisiae tim10 strain growth, BacTiter-Glo luminescence, 24 h | inhibition, % at 10 µM | 4,600 tested, 63% active;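 active means inhibition of yeast growth at or above a set limit in either of two replicates at 10 µM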;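 further: this counterscreen used the strain with wild-type TIM10; 0% = yeast with DMSO and 100% = medium wells lacking yeast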
tim23-1 conf – tim23-1 mutant yeast growth inhibitors, confirmation, luminescence, single concentration. shares compounds with tim23-1 inh. 4,400 tested, 83% active. inhibition, % at 20 µM. S. cerevisiae tim23-1 growth, BacTiter-Glo luminescence, 24 h;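 active means inhibition above about 39% in either of two replicate wells at 20 µM, limit read from the data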;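 further: temperature-sensitive tim23-1 mutant grown at 25 °C; 0% = DMSO wells with yeast and 100% = medium wells without yeast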
The depositor's hits bear a star. The list is not random: actives were taken first. Their share in the collection is about 4.5%.

`CC(C)OCCCn1c(=O)c2ccccc2n2c(CCC(=O)N3CCN(c4ccccn4)CC3)nnc12` gave tim23-1 inh 5, NALP3 yeast inh 3, tim10-1 inh 16, PfHsp90 set2 -6, SKKanGAS inh 3 and TIM10 inh 11.
COc1ccc(S(=O)(=O)N2CCC(C(=O)NCc3ccncc3)CC2)cc1OC was read as tim23-1 inh 5, NALP3 yeast inh 30, tim10-1 inh 18, PfHsp90 set2 1, SKKanGAS inh 2 and TIM10 inh -12.
`COc1ccc(OC)c(/C=c2\sc3nc(-c4cccs4)nn3c2=O)c1` gave tim23-1 inh 53*, NALP3 yeast inh 8, tim10-1 inh 49*, PfHsp90 set2 7, SKKanGAS inh 7, TIM10 inh 28, tim10-1 conf 37* and tim23-1 conf 47*.
For O=C(O)C(C(O)c1ccccc1)[n+]1ccccc1 (configuration not stated) the results were tim23-1 inh 11, NALP3 yeast inh -4, tim10-1 inh 6, PfHsp90 set2 -11, SKKanGAS inh 5 and TIM10 inh -2.
Screening Cc1cc(C)c2c(c1)/C(=C/C(=O)c1ccc(Br)s1)C(=O)N2 returned tim23-1 inh 74*, NALP3 yeast inh 22, tim10-1 inh 78*, PfHsp90 set2 -22, SKKanGAS inh 1, TIM10 inh 76*, tim10-1 conf 69*, TIM10 conf 66* and tim23-1 conf 70*.
`COc1cc(O)c2c(=O)c3c(OC)c(O)ccc3oc2c1` gave tim23-1 inh 56*, NALP3 yeast inh 17, tim10-1 inh 67*, PfHsp90 set2 -12, SKKanGAS inh -7, TIM10 inh 42*, tim10-1 conf 57*, TIM10 conf 51* and tim23-1 conf 66*.
`COc1ccc(/C=N\NC(=S)SCN2C(=O)C3CCC(C)(C2=O)C3(C)C)cc1` (configuration not stated) gave tim23-1 inh 52*, NALP3 yeast inh 23, tim10-1 inh 49*, PfHsp90 set2 -41, SKKanGAS inh 4, TIM10 inh 52*, tim10-1 conf 40*, TIM10 conf -8 and tim23-1 conf 51*.
For COc1ccc(C(=O)NC(=S)Nc2ccc3[nH]c(=O)[nH]c3c2)c(OC)c1 the results were tim23-1 inh 1, NALP3 yeast inh -3, tim10-1 inh -2, PfHsp90 set2 -7, SKKanGAS inh -2 and TIM10 inh -15.
Screening CN(Cc1cccnc1)C(=O)c1ccc2nc(Cc3ccccc3F)oc2c1 returned tim23-1 inh 19, NALP3 yeast inh 7, tim10-1 inh 9, PfHsp90 set2 10, SKKanGAS inh 2 and TIM10 inh 4.
For CC1(C)CC(=O)C2=C(C1)Oc1nc3ccccc3cc1C2C(C#N)C#N (configuration not stated) the results were tim23-1 inh 63*, NALP3 yeast inh 25, tim10-1 inh 61*, SKKanGAS inh -3, TIM10 inh 54*, tim10-1 conf 59*, TIM10 conf 63* and tim23-1 conf 68*.
Screening COc1ccc(/C=N/NC(=O)c2nn(C)cc2Br)cc1CSCc1ccco1 returned tim23-1 inh 52*, NALP3 yeast inh 18, tim10-1 inh 44*, PfHsp90 set2 -11, SKKanGAS inh 0, TIM10 inh 26, tim10-1 conf 20 and tim23-1 conf 47*.
For CCCc1ccc(/C=C2\C(=O)c3ccccc3C(O)=C2C(=O)OCC)cc1 the results were tim23-1 inh 52*, NALP3 yeast inh 4, tim10-1 inh 66*, SKKanGAS inh 40, TIM10 inh 45*, tim10-1 conf 66*, TIM10 conf 48* and tim23-1 conf 57*.
Screening Cn1cccc1C(=O)NC(=O)COC(=O)CCNS(=O)(=O)c1ccc(Cl)cc1 returned tim23-1 inh 15, NALP3 yeast inh 13, tim10-1 inh -1, PfHsp90 set2 2 and TIM10 inh 1.
For CC(=O)Nc1cccc(C(=O)OC2CCOC2=O)c1 (configuration not stated) the results were tim23-1 inh -5, NALP3 yeast inh 10, tim10-1 inh -7, PfHsp90 set2 1, SKKanGAS inh -1 and TIM10 inh -9.
`CN1C(=O)[C@@H]2[C@@H]3C[C@@H]([C@H]4ON=C(c5ccc(Cl)cc5)[C@@H]34)[C@@H]2C1=O` gave tim23-1 inh 16, NALP3 yeast inh 5, tim10-1 inh 1, PfHsp90 set2 -4, SKKanGAS inh 2 and TIM10 inh 10.
`CC(=O)Nc1ccc(/C=C(\C#N)C(=O)NC2CCCCC2)cc1` gave tim23-1 inh 66*, NALP3 yeast inh 4, tim10-1 inh 46*, PfHsp90 set2 7, SKKanGAS inh -13, TIM10 inh 49*, tim10-1 conf 48*, TIM10 conf 56* and tim23-1 conf 62*.
NC(=S)NC1CC2C=CC1C2 (configuration not stated) was read as tim23-1 inh 13, NALP3 yeast inh 8, tim10-1 inh 6, PfHsp90 set2 13, SKKanGAS inh 3 and TIM10 inh 13.
`O=C1CCCCC1C(Nc1ccc(Br)cc1)c1ccccc1` (configuration not stated) gave tim23-1 inh 53*, NALP3 yeast inh 34, tim10-1 inh 41*, PfHsp90 set2 -13, SKKanGAS inh 29, TIM10 inh 29, tim10-1 conf 32* and tim23-1 conf 48*.
Screening CCc1ccc2c(c1)C1(NN=C(c3ccc(C)cc3)S1)C(=O)N2 (configuration not stated) returned tim23-1 inh 83*, NALP3 yeast inh 9, tim10-1 inh 92*, PfHsp90 set2 -73, SKKanGAS inh 80*, TIM10 inh 40*, tim10-1 conf 88*, TIM10 conf 10 and tim23-1 conf 81*.
Cc1cc(C)cc(NC(=O)CSCc2cc(=O)n3ccsc3n2)c1 was read as tim23-1 inh -1, NALP3 yeast inh 11, tim10-1 inh 2, PfHsp90 set2 1, SKKanGAS inh -8 and TIM10 inh -4.
For CCCOc1ccc(C(=O)CCC(=O)OCC(=O)Nc2cccc(S(N)(=O)=O)c2)cc1 the results were tim23-1 inh -2, NALP3 yeast inh 9, tim10-1 inh -2, PfHsp90 set2 3 and TIM10 inh 3.

Bioassay records (PubChem BioAssay)
